Laboratory results as given in PubChem BioAssay AID1159580 (chemical genetic matrix, 2015).
“And” between values parts separate entries of the source, which are not always exact repeats. Equal entries are not always repeated. Hit rate of the full screen: of about 5,500 compounds, about 2,000 (36%) were called active. Not shown: some 18% with an inconclusive outcome. Rule as the data show it: active = normalized growth mostly below about 0.91 (no sharp cut-off); inconclusive = no clear call, values can overlap the other calls; inactive = mostly above about 0.92. Some of the results follow.

Assay: chemical genetic growth profiling, strain panel (AID 1159580);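 also: tested at 20 µM; growth read once vehicle control cultures reached saturation at 30 °C; 1 = growth at the plate median or of vehicle wells; lower values mean less growth of the strain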
Settings: S. cerevisiae deletion strains, growth OD

Measured: normalized growth

CCCc1ncc(C[n+]2ccccc2C)c(N)n1
inactive: locus YAL021C, strain ccr4, stronger effect = lower value 0.94 | locus YAL026C, strain drs2, stronger effect = lower value 0.999 | locus YAL030W, strain snc1, stronger effect = lower value 0.991 | locus YBL061C, strain skt5, stronger effect = lower value 0.976 | locus YBR009C, strain hhf1, stronger effect = lower value 1.03 | locus YBR021W, strain FUR4, stronger effect = lower value 1.06 | locus YBR023C, strain chs3, stronger effect = lower value 0.999 | locus YBR171W, strain sec66, stronger effect = lower value 0.969 | locus YBR229C, strain ROT2, stronger effect = lower value 1 | locus YBR231C, strain swc5, stronger effect = lower value 0.966 | locus YBR279W, strain paf1, stronger effect = lower value 1.01 | locus YCL011C, strain gbp2, stronger effect = lower value 1 | locus YCL016C, strain dcc1, stronger effect = lower value 1.01 | locus YCL029C, strain bik1, stronger effect = lower value 1 | locus YCL069W, strain vba3, stronger effect = lower value 0.981 | locus YCR088W, strain abp1, stronger effect = lower value 0.992 | locus YDL005C, strain med2, stronger effect = lower value 0.929 | locus YDL035C, strain GPR1, stronger effect = lower value 1.01 | locus YDL040C, strain nat1, stronger effect = lower value 0.967 | locus YDL074C, strain BRE1, stronger effect = lower value 0.99 | locus YDL101C, strain DUN1, stronger effect = lower value 1 | locus YDL134C, strain PPH21, stronger effect = lower value 0.996 | locus YDL185W, strain tfp1, stronger effect = lower value 1.01 | locus YDL192W, strain arf1, stronger effect = lower value 0.999 | locus YDR001C, strain nth1, stronger effect = lower value 0.987 | locus YDR069C, strain doa4, stronger effect = lower value 0.983 | locus YDR101C, strain arx1, stronger effect = lower value 1.01 | locus YDR137W, strain rgp1, stronger effect = lower value 0.998 | locus YDR159W, strain sac3, stronger effect = lower value 0.995 | locus YDR162C, strain NBP2, stronger effect = lower value 1.01 | locus YDR195W, strain ref2 0.932 | locus YDR297W, strain sur2, stronger effect = lower value 0.999 | locus YDR318W, strain mcm21, stronger effect = lower value 0.995 | locus YDR334W, strain swr1, stronger effect = lower value 0.992 | locus YDR335W, strain msn5, stronger effect = lower value 0.99 | locus YDR388W, stronger effect = lower value 0.997 | locus YDR392W, strain spt3, stronger effect = lower value 1.08 | locus YDR502C, strain sam2, stronger effect = lower value 0.993 | locus YEL003W, strain gim4, stronger effect = lower value 0.983 | locus YEL037C, strain rad23, stronger effect = lower value 0.984 | locus YEL061C, strain CIN8 (second series), stronger effect = lower value 0.988 | locus YEL061C, strain CIN8, stronger effect = lower value 1 | locus YER015W, strain faa2, stronger effect = lower value 0.992 | locus YER016W, strain bim1, stronger effect = lower value 1.02 | locus YER110C, stronger effect = lower value 0.99 | locus YER111C, strain swi4, stronger effect = lower value 0.983 | locus YER155C, strain BEM2 (second series), stronger effect = lower value 0.975 | locus YER155C, strain BEM2, stronger effect = lower value 0.991 | locus YER167W, strain BCK2, stronger effect = lower value 0.991 | locus YFR010W, strain ubp6, stronger effect = lower value 0.99 | locus YGL078C, strain dbp3, stronger effect = lower value 0.988 | locus YGL086W, strain mad1, stronger effect = lower value 0.984 | locus YGL167C, strain pmr1, stronger effect = lower value 0.961 | locus YGL173C, strain kem1, stronger effect = lower value 0.947 | locus YGL227W, strain vid30, stronger effect = lower value 0.988 | locus YGL240W, strain doc1, stronger effect = lower value 0.96 | locus YGL248W, strain PDE1, stronger effect = lower value 0.983 | locus YGL253W, strain hxk2, stronger effect = lower value 1.01 | locus YGR078C, strain PAC10, stronger effect = lower value 0.983 | locus YGR135W, strain pre9, stronger effect = lower value 0.984 | locus YGR229C, strain SMI1, stronger effect = lower value 0.997 | locus YGR252W, strain gcn5, stronger effect = lower value 0.967 | locus YHR013C, strain ard1, stronger effect = lower value 0.986 | locus YHR027C, strain rpn1, stronger effect = lower value 0.997 | locus YHR030C, strain SLT2, stronger effect = lower value 1 and 1.11 | locus YHR079C, strain IRE1 (second series), stronger effect = lower value 0.998 | locus YHR079C, strain IRE1, stronger effect = lower value 1.04 | locus YHR094C, strain hxt1, stronger effect = lower value 0.994 | locus YHR129C, strain ARP1, stronger effect = lower value 1 | locus YHR142W, strain chs7, stronger effect = lower value 0.976 | locus YHR200W, strain rpn10, stronger effect = lower value 0.995 | locus YIL066C, strain RNR3, stronger effect = lower value 1.02 | locus YIL073C, strain SPO22, stronger effect = lower value 0.975 | locus YIL125W, strain kgd1, stronger effect = lower value 0.986 | locus YIR030C, strain dcg1, stronger effect = lower value 1.02 | locus YJL092W, strain hpr5, stronger effect = lower value 0.959 | locus YJL095W, strain BCK1 (second series), stronger effect = lower value 0.95 | locus YJL095W, strain BCK1, stronger effect = lower value 1.03 and 1.04 | locus YJL115W, strain asf1, stronger effect = lower value 0.981 | locus YJL129C, strain trk1, stronger effect = lower value 0.966 | locus YJL134W, strain LCB3, stronger effect = lower value 1.01 | locus YJL154C, strain vps35, stronger effect = lower value 0.972 | locus YJL164C, strain tpk1, stronger effect = lower value 1.01 | locus YJL166W, strain qcr8, stronger effect = lower value 0.941 | locus YJL168C, strain set2, stronger effect = lower value 1 | locus YJL187C, strain SWE1 (second series), stronger effect = lower value 0.988 | locus YJR043C, strain POL32, stronger effect = lower value 0.989 | locus YJR066W, strain TOR1, stronger effect = lower value 0.993 | locus YJR075W, strain HOC1, stronger effect = lower value 0.988 | locus YKL009W, strain mrt4, stronger effect = lower value 0.958 | locus YKL068W, stronger effect = lower value 0.995 | locus YKL085W, strain MDH1 (second series), stronger effect = lower value 0.983 | locus YKL085W, strain MDH1, stronger effect = lower value 0.983 | locus YKL160W, strain elf1, stronger effect = lower value 0.981 | locus YKL190W, strain CNB1, stronger effect = lower value 1.01 | locus YKR001C, strain vps1, stronger effect = lower value 1 | locus YKR091W, strain srl3, stronger effect = lower value 0.964 | locus YLL001W, strain dnm1, stronger effect = lower value 0.931 | locus YLL026W, stronger effect = lower value 0.983 | locus YLL041C, strain sdh2, stronger effect = lower value 0.991 | locus YLR027C, strain aat2, stronger effect = lower value 0.983 | locus YLR039C, strain RIC1, stronger effect = lower value 0.944 | locus YLR058C, strain SHM2, stronger effect = lower value 1.01 | locus YLR102C, strain apc9, stronger effect = lower value 0.995 | locus YLR113W, strain HOG1, stronger effect = lower value 1.05 | locus YLR221C, strain rsa3, stronger effect = lower value 1.02 | locus YLR258W, strain gsy2, stronger effect = lower value 0.991 | locus YLR262C, strain YPT6 (second series), stronger effect = lower value 0.951 | locus YLR262C, strain YPT6, stronger effect = lower value 0.988 | locus YLR268W, strain sec22, stronger effect = lower value 0.985 | locus YLR320W, strain mms22, stronger effect = lower value 1.01 | locus YLR330W, strain CHS5, stronger effect = lower value 1.01 | locus YLR342W, strain FKS1 (second series), stronger effect = lower value 0.999 | locus YLR342W, strain FKS1, stronger effect = lower value 0.958 | locus YLR357W, strain rsc2, stronger effect = lower value 0.977 | locus YLR370C, strain arc18, stronger effect = lower value 0.997 | locus YLR371W, strain rom2, stronger effect = lower value 0.996 | locus YLR384C, strain iki3, stronger effect = lower value 0.976 | locus YLR418C, strain cdc73, stronger effect = lower value 0.977 | locus YML016C, strain PPZ1, stronger effect = lower value 1.01 | locus YML032C, strain rad52, stronger effect = lower value 0.988 | locus YML120C, strain ndi1, stronger effect = lower value 0.98 | locus YML124C, strain tub3, stronger effect = lower value 0.989 | locus YMR058W, strain fet3, stronger effect = lower value 0.975 | locus YMR078C, strain ctf18, stronger effect = lower value 0.999 | locus YMR125W, strain sto1, stronger effect = lower value 0.969 | locus YMR129W, stronger effect = lower value 0.986 | locus YMR205C, strain PFK2, stronger effect = lower value 0.982 | locus YMR223W, strain ubp8, stronger effect = lower value 0.997 | locus YMR231W, strain pep5, stronger effect = lower value 0.978 | locus YMR307W, strain GAS1, stronger effect = lower value 1.06 | locus YNL067W, strain RPL9B, stronger effect = lower value 0.992 | locus YNL071W, strain lat1, stronger effect = lower value 0.995 | locus YNL153C, strain GIM3, stronger effect = lower value 0.987 | locus YNL183C, strain NPR1, stronger effect = lower value 0.988 | locus YNL209W, strain ssb2, stronger effect = lower value 0.993 | locus YNL233W, strain BNI4, stronger effect = lower value 1.01 | locus YNL248C, strain rpa49, stronger effect = lower value 0.995 | locus YNL250W, strain rad50, stronger effect = lower value 0.994 | locus YNL271C, strain bni1, stronger effect = lower value 1 | locus YNL298W, strain CLA4, stronger effect = lower value 0.995 | locus YNL307C, strain MCK1, stronger effect = lower value 0.992 | locus YNL322C, strain KRE1 (second series), stronger effect = lower value 0.961 | locus YNR049C, strain mso1, stronger effect = lower value 0.987 | locus YNR052C, strain pop2, stronger effect = lower value 0.999 | locus YOL012C, strain htz1 0.884 | locus YOL147C, strain pex11, stronger effect = lower value 0.994 | locus YOR001W, strain rrp6, stronger effect = lower value 0.979 | locus YOR061W, strain CKA2, stronger effect = lower value 1.01 | locus YOR069W, strain VPS5, stronger effect = lower value 1 | locus YOR070C, strain gyp1, stronger effect = lower value 0.992 | locus YOR080W, strain dia2, stronger effect = lower value 0.965 | locus YOR083W, strain WHI5, stronger effect = lower value 0.94 | locus YOR106W, strain vam3, stronger effect = lower value 0.945 | locus YOR136W, strain idh2, stronger effect = lower value 0.983 | locus YOR144C, strain elg1, stronger effect = lower value 0.989 | locus YOR184W, strain ser1, stronger effect = lower value 0.993 | locus YOR231W, strain MKK1, stronger effect = lower value 1.04 | locus YOR265W, strain rbl2, stronger effect = lower value 0.987 | locus YOR270C, strain vph1, stronger effect = lower value 1 | locus YOR290C, strain snf2, stronger effect = lower value 1.01 | locus YOR316C, strain cot1, stronger effect = lower value 0.997 | locus YPL051W, strain arl3, stronger effect = lower value 0.998 | locus YPL055C, strain LGE1, stronger effect = lower value 1.01 | locus YPL078C, strain atp4, stronger effect = lower value 0.954 | locus YPL106C, strain sse1, stronger effect = lower value 1 | locus YPL240C, strain hsp82, stronger effect = lower value 0.985 | locus YPL256C, strain CLN2, stronger effect = lower value 1.08 | locus YPR119W, strain clb2, stronger effect = lower value 0.998 | locus YPR141C, strain kar3, stronger effect = lower value 0.976 | locus YPR163C, strain tif3, stronger effect = lower value 0.987 | locus YPR167C, strain met16, stronger effect = lower value 0.991 | strain wtn01, stronger effect = lower value 0.973
